Shown are actives, neighbours in structure and some others; about 4.2% of the full set was active somewhere.
V-ATPase pH = yeast V-ATPase proton transport regulation by pHLuorin; S. cerevisiae, pHLuorin cytosolic pH fluorescence; response, % at 10 µM; actives 0.37% (n = 350,000); AID 504577; in the data active = response mostly above about 7.3%, no sharp cut-off; inactive = mostly below about 5.4%; also: actives read high
NLRP3 yeast inh = blocks the NALP3 inflammasome reconstituted in yeast; Yeast reconstituted NLRP3/ASC/caspase-1, beta-gal luminescence, 24 h; inhibition, % at 10 µM; actives 0.39% (n = 330,000);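 active = inhibition of 50% or more; inactive = inhibition below 50%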
TIM10 inh = inhibits growth of TIM10 yeast strain; S. cerevisiae TIM10 strain growth, BacTiter-Glo luminescence, 24 h; inhibition, % at 10 µM; actives 1.4% (n = 330,000); AID 463195;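 active = inhibition of 40% or more at the single tested concentration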;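 also: wild-type TIM10 isogenic control strain grown at permissive 25 °C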
NALP1 yeast inh = blocks the NALP1 inflammasome reconstituted in yeast. inhibition, % at 10 µM. actives 0.61% (n = 280,000). S. cerevisiae NALP1/ASC/caspase-1 growth, X-gal OD620, 72 h; in the data active = inhibition mostly above about 24%, no sharp cut-off; inactive = mostly below about 32%
tim23-1 inh = growth inhibitors of tim23-1 mutant yeast | S. cerevisiae tim23-1 growth, BacTiter-Glo luminescence, 24 h | inhibition, % at 20 µM | actives 1.3% (n = 330,000) | AID 463212;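 active = growth inhibition of the mutant yeast at or above 50%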;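 also: temperature-sensitive mutant grown at 25 °C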
tim10-1 inh = inhibits growth of tim10-1 mutant yeast; actives 2.2% (n = 330,000); inhibition, % at 20 µM; S. cerevisiae tim10-1 ts strain growth, BacTiter-Glo, 24 h;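 active = inhibition of at least 40%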;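 also: mutant grown at 25 °C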
tim10-1 conf = tim10-1 yeast growth inhibition, confirmed. actives 56% (n = 7,400). shares compounds with tim10-1 inh. S. cerevisiae tim10-1 ts strain growth, BacTiter-Glo, 24 h. inhibition, % at 20 µM;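 active = inhibition of yeast growth at or above a set limit in either of two repeat tests at 20 µM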;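 also: tim10-1 mutant grown at permissive 25 °C to find synthetic lethal compounds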
TIM10 conf = TIM10 yeast growth inhibition, confirmed; shares compounds with TIM10 inh; S. cerevisiae tim10 strain growth, BacTiter-Glo luminescence, 24 h; inhibition, % at 10 µM; actives 63% (n = 4,600);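 active = inhibition of yeast growth at or above a set limit in either of two replicates at 10 µM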; also: this counterscreen used the strain with wild-type TIM10
tim23-1 confirm = confirmation of tim23-1 mutant yeast growth inhibitors. shares compounds with tim23-1 inh. S. cerevisiae tim23-1 growth, BacTiter-Glo luminescence, 24 h. inhibition, % at 20 µM. actives 83% (n = 4,400). AID 463218;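 active = inhibition above about 39% in either of two replicate wells at 20 µM, limit read from the data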;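 also: temperature-sensitive tim23-1 mutant grown at 25 °C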
Hits are given with their value; 0 = inactive; - = no result given.

SMILES	V-ATPase pH	NLRP3 yeast inh	TIM10 inh	NALP1 yeast inh	tim23-1 inh	tim10-1 inh	tim10-1 conf	TIM10 conf	tim23-1 confirm
Cc1nc2ccccc2n1/N=C/c1ccc([N+](=O)[O-])s1	0	0	62	0	55	76	0	0	63
COc1ccc(/C=C/C(=O)c2cc(F)ccc2OC(=O)c2ccccc2)cc1OC	0	0	48	-	0	52	48	0	-
COc1ccc(NCC(O)Cn2c(C)c(C)c3ccccc32)cc1 (centres undefined)	0	0	0	0	0	0	-	-	-
O=C(CNC(=O)c1ccccc1F)OCc1nc2ccccc2s1	0	0	0	0	0	0	-	-	-
CCc1ccccc1NCC(=O)Nc1ccc(Cl)c(C(F)(F)F)c1	0	0	48	-	52	68	54	0	57
COc1ccc(-c2cc(C(F)F)nc(-n3nc(C)cc3C)n2)cc1	0	0	52	0	58	42	36	0	45
O=C(NC(=S)NC1CCCCC1)c1ccc(F)cc1	0	0	0	0	69	42	32	-	56
CCOc1ccc2nc(NC(=O)Cn3c(C)csc3=O)sc2c1	0	0	0	-	0	0	-	-	-
Cc1ccc(O)c(N=Cc2cccs2)c1	0	0	0	0	0	0	-	-	-
O=C(COc1cccc2c1CCNC2=O)Nc1ccc(Cl)cc1	0	0	0	-	0	0	-	-	-
O=C(NNC(=O)c1cnccc1C(F)(F)F)c1cccc(Cl)c1	0	0	0	0	0	0	-	-	-
O=C(CCN1CCCCO1)N1CCCC(Nc2ccc(F)cc2)C1 (centres undefined)	0	0	0	0	0	0	-	-	-
COc1ccccc1-c1cc(C(F)(F)F)nc(S(=O)(=O)CCCC(=O)O)n1	0	0	0	0	0	0	-	-	-
Cc1ccc(CSc2nc3c(c(=O)[nH]c(=O)n3C)n2CCC(C)C)cc1	0	0	0	0	0	0	-	-	-
CCOC(=O)c1sc(NC(=O)CC)nc1C	0	0	0	0	0	0	-	-	-
O=[N+]([O-])c1ccc2[nH]c3c(c2c1)CCCC3	0	0	0	0	66	65	57	-	66
N/C(=N\OC(=O)c1ccc(=O)n(Cc2ccc(Cl)cc2)c1)c1ccccn1	0	0	54	0	53	67	60	53	48
Cc1ccc(NC(=O)CS(=O)CC(=O)Nc2ccccc2-c2ccc(C)o2)cc1 (centres undefined)	0	0	0	0	50	45	28	-	47
COc1ccccc1N1CCN(C(=O)c2ccc3nc[nH]c3c2)CC1	0	0	0	0	0	0	-	-	-
CC(=O)N1CCN(CC(=O)Nc2cc(F)ccc2C)CC1	0	0	0	0	0	0	-	-	-
COc1ccc(C(=O)/C(=C/c2cccs2)c2nc3ccccc3o2)cc1	0	0	43	0	53	49	42	0	54
O=C(CNc1ccc2ccccc2c1)N/N=C/c1ccc(C(=O)O)cc1	0	0	0	0	0	0	-	-	-
CN(Cc1ccccc1)C(=O)c1ccccc1NC(=O)C1CC1	0	0	0	0	0	0	-	-	-
N/C(=N\OC(=O)CCC1CCCC1)c1cccc([N+](=O)[O-])c1	0	0	0	0	50.1	47.8	38.2	-	0
CC(C)(C)C(=O)NNC(=O)COc1ccc2ccccc2c1Br	0	0	0	0	0	0	-	-	-
SMILES	V-ATPase pH	NLRP3 yeast inh	TIM10 inh	NALP1 yeast inh	tim23-1 inh	tim10-1 inh	tim10-1 conf	TIM10 conf	tim23-1 confirm
O=C(Nc1cccc(-c2nnc(-c3ccccc3)o2)c1)C1CC1	0	0	0	0	60	41	0	-	76
Cc1cc(C(=O)COC(=O)CC(NC(N)=O)c2ccc(Cl)cc2)c(C)n1C (centres undefined)	0	0	0	-	0	0	-	-	-
O=C1OCCC1Sc1nnc(-c2ccc(Cl)cc2Cl)o1 (centres undefined)	0	0	0	0	0	0	-	-	-
Fc1ccc(NC(=S)NCCc2ccc(Cl)cc2)cc1	0	0	0	0	0	0	-	-	-
Fc1ccc(NC(=S)NCCc2ccccc2)c(F)c1F	0	0	40.9	0	50.9	40.1	0	35.3	49.1
CN(C)C(CNC(=O)c1cccc(NS(=O)(=O)c2ccc(Br)cc2)c1)c1ccco1 (centres undefined)	0	0	0	-	0	0	-	-	-
Cc1ccc(S(=O)(=O)CCC(=O)NCc2ccccc2)cc1	0	0	0	0	0	0	-	-	-
COc1ccccc1C(=O)COC(=O)CN1C(=O)NC2(CCCC2)C1=O	0	0	0	-	0	0	-	-	-
Cc1cccc(NC(=O)CCn2nc(C)cc2C)c1	0	0	0	0	0	0	-	-	-
Cc1cccc(/C=C/C(=O)c2ccc(NC3=NCCCS3)cc2)c1	0	0	66	62	0	54	50	59	-
O=C1CS(=O)(=O)N(Cc2ccccc2F)c2ccc(Br)cc21	0	-	0	-	72	41	47	-	61
O=C(CSc1ccc2ccccc2n1)N/N=C/c1ccc(O)cc1	0	0	0	0	0	0	-	-	-
OCC1OC(n2cnc3c(NC4CCCCC4)ncnc32)C(O)C1O (centres undefined)	0	0	0	0	0	0	-	-	-
S=C(NCCc1ccc(Cl)cc1)Nc1ccc(Cl)cc1Cl	0	0	47.8	0	60.0	50.3	56.2	43.7	65.5
O=C(CSCc1ccccc1Br)N/N=C/c1ccc2c(c1)OCO2	0	0	0	0	60	51	46	-	50
O=C(CN1CC(c2ccccc2)CC1=O)N/N=C/c1cc(Br)ccc1O (centres undefined)	0	0	0	0	56.1	41.3	0	-	50.3
Cc1ccccc1OCC(=O)NCCNC(=O)c1ccncc1	0	0	0	0	0	0	-	-	-
CC(=O)N1CCc2ccc(S(=O)(=O)N3CC(C)OC(C)C3)cc21 (centres undefined)	0	0	0	0	0	0	-	-	-
COc1ccc(C(=O)NC(=S)NC(C)(C)C)cc1Br	0	0	60	0	64	40	47	53	77
O=[N+]([O-])c1ccc(NC(=S)NCCc2ccc(F)cc2)cc1	0	0	63.9	0	74.3	75.0	70.5	0	69.8
Nc1ccccc1C#Cc1ccc2[nH]ccc2c1	0	0	0	-	63	44	0	-	53
CCCCNC(=S)N1CCn2cccc2C1c1ccccc1 (centres undefined)	0	0	0	0	0	0	-	-	-
N/C(=N\OC(=O)COc1ccc2ccccc2c1)c1ccncc1	0	0	0	0	0	0	-	-	-

Compound activity as filed in PubChem.
